Screens: PubChem, National Center for Advancing Translational Sciences (NCATS)
Shown are actives, neighbours in structure and some others; about 6.6% of the full set was active somewhere.
RGS4 inh – blocks human RGS4-accelerated GTP hydrolysis. 390,000 tested, 0.039% active. AID 504845. Transcreener GDP fluorescence polarization, RGS4-accelerated GTP hydrolysis. P49798. Potency, µM (top dose mostly 114 µM), for the others: at the highest dose activity change, negative = inhibition, most hits filed as inhibitors; also: % is scaled to controls: 0 for no effect and ±100 for the full control effect; nearly all actives have a fitted effect of over 75% in size
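MLSMR compounds (23 nl, pin-transferred) preincubated 10 min at room temperature with a 500nM (2x) first reagent, then RGS4 at 900nM (2x) plus Transcreener GDP mix added; fluorescence polarization (620/688 nm) read before and after 90 min at 30 °C.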
KB-3-1 cytotox – kills parental KB-3-1 adenocarcinoma cells; KB-3-1 viability, CellTiter-Glo ATP luminescence, 72 h; Potency, µM (series often up to 46.1 µM), actives largely listed as cytotoxic; 400,000 tested, 1.4% active; AID 1347075; also: % is scaled to controls: 0 for no effect and ±100 for the full control effect; nearly all actives have a fitted effect of over 60% in size
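Parental KB-3-1 adenocarcinoma cells in phenol-red-free DMEM with 10% FBS were pin-treated with compounds at several concentrations, incubated 72 h at 37 °C, and viability read by CellTiter-Glo luminescence; concentration-effect curves were fitted after normalization.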
MCF10A rerep – inducers of DNA re-replication in MCF 10A breast cells | MCF 10A DNA re-replication, Hoechst nuclear intensity, 48 h | Potency, µM (series often up to 46.1 µM), inactives show at the top dose activity, positive = re-replication, hits mostly activators | 350,000 tested, 2.9% active | AID 624296; also: % of control where 0% means no effect; nearly all actives have a fitted effect of over 50% in size
PTAP TSG101 blk – blocks PTAP/TSG101 interaction to inhibit HIV-1 budding; Q99816; Fluorescence polarization, FITC-PTAP peptide / Tsg101 binding; Potency, µM (titrated, usually from 115 µM), for the others: top-dose activity change, negative = inhibition, actives largely listed as inhibitors; 340,000 tested, under 10 active; AID 493005; active = well fitted inhibition curve with a large enough effect in the main read-out, with a control signal flat, not every such curve was filed as active; inconclusive = small, poorly fitted or top-dose-only effect, or effect the other way, or a change in a side signal; inactive = no such curve, though single readings can be large or run the other way; also: % of control where 0% means no effect
Target sequence (Q99816 whole entry, looked up): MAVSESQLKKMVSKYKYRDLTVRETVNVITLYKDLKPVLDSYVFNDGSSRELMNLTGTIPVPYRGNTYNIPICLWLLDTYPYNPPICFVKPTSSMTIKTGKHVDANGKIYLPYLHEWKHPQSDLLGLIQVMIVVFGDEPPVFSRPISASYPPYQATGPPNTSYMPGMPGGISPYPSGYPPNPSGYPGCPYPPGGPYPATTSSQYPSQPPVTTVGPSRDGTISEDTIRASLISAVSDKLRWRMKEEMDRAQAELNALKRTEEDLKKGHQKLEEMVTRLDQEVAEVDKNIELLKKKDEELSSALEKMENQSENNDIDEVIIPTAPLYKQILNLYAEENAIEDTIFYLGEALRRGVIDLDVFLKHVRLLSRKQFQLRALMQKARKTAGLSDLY
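Fluorescence polarization binding of Tsg101 binding domain (10 uM final) to FITC-labeled PTAP peptide (50 nM final) in HEPES pH 7.5 buffer with NaCl, Tween 20, EDTA, TCEP. Compounds added before peptide; binding 20 min at RT.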
KB-V1 cytotox – KB-V1 MDR subline cytotoxicity | KB-V1 MDR cells viability, CellTiter-Glo, 72 h | Potency, µM (series often up to 46.1 µM), usual class: cytotoxic | 400,000 tested, 3.4% active | AID 1347076; also: % is scaled to controls: 0 for no effect and ±100 for the full control effect; nearly all actives have a fitted effect of over 60% in size
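In this primary screen, KB-V1 cells overexpressing P-gp are incubated with library compounds (lowest to highest concentration) for 72 h at 37 degrees C before a luminescent ATP viability read.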
SW480 rerep – induces DNA re-replication in SW480 colon adenocarcinoma cells. SW480 DNA re-replication, Hoechst DNA content imaging, 48 h. Potency, µM (doses to about 46.1 µM), for inactives: at the top dose re-replication activation, hits mostly activators. AID 624297. 340,000 tested, 1.8% active; also: % of control where 0% means no effect; nearly all actives have a fitted effect of over 55% in size
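Hoechst fluorescence of nuclei (405 nm excitation, 500-530 nm emission) measured by plate-scanning imager after 48 hr compound exposure at 37 C; re-replication scored as increased number of nuclei with elevated intensity.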
* marks the source's active call; other numbers are inactive results; i = inactive; ? = inconclusive; · = no result shown; ! = not active in a repeat; [ ] = another dose, or the depositor's remark. Unless noted, calls follow the shape of the dose curve; as a rule, active = well fitted curve in the direction sought with a large enough effect; inconclusive = small, poorly fitted or top-dose-only effect, or another doubt; inactive = no such curve, though single readings can be large; an effect the other way counts as inactive or inconclusive. Potency is read from the fitted curve at half-maximal effect.

SMILES	RGS4 inh	KB-3-1 cytotox	MCF10A rerep	PTAP TSG101 blk	KB-V1 cytotox	SW480 rerep
c1ccc(-c2nnc(-c3ccccn3)nn2)nc1	3.8%[11.4 µM]	i	12.5%	-1.4%	i	?
Cc1ccc2c(C(=O)CCl)c(C)[nH]c2c1	-3.6%[11.4 µM]	13µM*	18.4µM*	-2.8%	?	?
Cc1cc(NC(=O)C2CCN(S(=O)(=O)c3cccc4nsnc34)CC2)ccc1Br	1.3%	i	·	·	i	·
O=C(NCc1ccccc1)c1cccc(COc2cc(Cl)ccc2Cl)c1	6.9%	i	27.4%	1.0%	20.6µM*	?
Cc1cccc(C#N)c1NC1=CC(=O)CC(C)(C)C1	8.1%	i	-1.2%	-6.7%	i	2.7%
Oc1ccc(Cl)cc1N=Cc1sc2ccccc2c1Cl	1.7%	?	143.0%	-1.5%	i	20.6µM*
CCN(C(=O)c1cc2c(=O)[nH]c3ccc(C)cc3c2s1)c1ccc(F)cc1	-3.9%[56.9 µM]	i	16.4µM*	0.0%	i	?
Cc1sc(-c2cc3c([nH]c2=O)CC(c2ccccc2)CC3=O)nc1-c1ccc(Cl)cc1 (stereo unspecified)	-8.9%	1.03µM*	·	·	0.82µM*	·
COc1c(Br)cc(Br)cc1/C=N/NC(=O)c1ccncc1	0.8%	i	0.9%	0.6%	i	12.6%
O=C(C1CCCCC1)N(Cc1cccnc1)c1nc2ccc(Cl)cc2s1	12.5%	·	·	·	·	·
COc1ccc(C2c3c(ncn(CCN4CCOCC4)c3=N)Oc3ccc4ccccc4c32)cc1 (stereo unspecified)	-7.3%	?	?	-7.1%	14.6µM*!	?
CCCCS(=O)(=O)c1oc(-c2ccc(F)cc2)nc1S(=O)(=O)c1ccccc1	-11.1%	·	·	·	·	·
CCOc1cc(C(=O)NCCc2csc(-c3ccc(C)cc3)n2)cc(OCC)c1OCC	0.5%	·	·	·	·	·
Cn1nc(C(=O)NC2CCCN(Cc3ccccc3F)C2)c2ccccc2c1=O (stereo unspecified)	-6.1%	i	6.0%	-0.6%	?	-21.7%
FC(F)(F)c1nnc2c(Sc3ccc(Cl)cc3)nc3ccccc3n12	-31.8%	3.66µM*	472.1%[0.0737 µM]	-0.4%	?	?
O=C(/C=C/c1ccccc1)N1CCN(c2cccc(Cl)n2)CC1	-2.1%	i	-0.8%	-4.6%	18.4µM*	-2.4%
O=C(Nc1cccc(-c2nc3ccccc3[nH]2)c1)c1c(F)cccc1F	-13.7%	·	·	·	·	·
Cc1cc(S(=O)(=O)NCCc2csc(-c3cccc(F)c3)n2)ccc1F	-15.1%	?	·	·	i	·
C=C1C(=O)C23CCC4C(C)(C(=O)OC)CCCC4(C)C2CCC1(O)C3 (stereo unspecified)	?	?	2.31µM*	-1.2%	18.4µM*	1.16µM*
COCOCCn1cc(CN2CCS(=O)(=O)N(Cc3ccc(-c4ccc(Cl)c(Cl)c4)cc3)C(C)C2=O)nn1 (stereo unspecified)	·	14.6µM*	·	·	?	·
Cc1cc(C)n(CCc2nc3c4ccccc4nc(N4CCN(c5ccccc5)CC4)n3n2)n1	22.9%	i	·	·	i	·
COc1cccc(C2CC(=O)Nc3c2c(=O)nc2c(C)cccn32)c1 (stereo unspecified)	-12.3%	i	·	·	i	·
COc1ccc(C(=O)C2CCCN(Cc3c(F)ccc(F)c3F)C2)c(OC)c1 (stereo unspecified)	8.5%	i	3.2%	-4.3%	?	-9.5%
C[n+]1ccnc2cc(Cl)ccc21	·	4.11µM*	·	·	5.8µM*	·
Cc1cc(C)c(NC(=O)Cn2c(=O)n(CCc3ccccc3)c(=O)c3ccccc32)c(C)c1	17.4%	i	·	·	i	·
CCOc1ccc(NC(=O)Cn2nnc(-c3nc(-c4ccncc4)no3)c2N)cc1	28.8%	·	·	·	·	·
